Assay results: PubChem BioAssay (NCI)
Values joined by “and” are separate entries in the source; they are usually repeats but may differ in a detail not shown here. Equal entries are not always repeated. Compounds without any hit were thinned out: in the full panel of roughly 79,000, 15% have a hit. More than one record can exist for a structure, and the calls need not agree. Active and inactive are the calls of the source. Cut-off read from the data, not from the text of the source: active = growth inhibition above about 70%; inactive = the rest.

Legend:
[1] = NCI Yeast Anticancer Drug Screen. Data for the wt1 strain (AID 149);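 note: 0% = growth of vehicle-treated wt1 cultures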; conditions: S. cerevisiae wt1 strain (SPY 50644) growth inhibition, stronger effect = higher value
Procedure, shortened: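 Yeast wt1 strain exposed to compounds; growth inhibition measured relative to vehicle-treated controls.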

[2] = NCI Yeast Anticancer Drug Screen. Data for the rad50EPP+ strain (AID 151);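 note: 0% = growth of vehicle-treated control cultures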; conditions: S. cerevisiae rad50 mutant strain, stronger effect = higher value
Procedure, shortened: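 Compounds were applied to the rad50EPP+ yeast strain, which bears a defined DNA repair alteration, and growth inhibition was determined relative to vehicle-treated cultures.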

[3] = NCI Yeast Anticancer Drug Screen. Data for the mgt1 strain (AID 153); conditions: S. cerevisiae mgt1 mutant growth inhibition, stronger effect = higher value
Procedure, shortened: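 Strain: mgt1 yeast, one of a set carrying defined DNA damage repair or cell cycle control alterations. Compound-treated growth compared with vehicle.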

[4] = NCI Yeast Anticancer Drug Screen. Data for the rad50 strain (AID 155);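 note: 0% = growth of vehicle-only cultures of the same strain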; conditions: S. cerevisiae rad50 strain growth inhibition, stronger effect = higher value
Procedure, shortened: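 Yeast carrying a defined DNA repair defect were exposed to test compounds, and growth was compared with vehicle-treated controls to give percent inhibition.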

[5] = NCI Yeast Anticancer Drug Screen. Data for the mec2-1 strain (AID 157); conditions: S. cerevisiae mec2-1 strain, stronger effect = higher value
Procedure, shortened: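 Strain: mec2-1 (DNA repair/cell cycle alteration). Compound exposure, then growth measured; inhibition expressed relative to vehicle.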

[6] = NCI Yeast Anticancer Drug Screen. Data for the rad14 strain (AID 159);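 note: 0% = growth of vehicle-treated control cultures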; conditions: S. cerevisiae rad14 strain growth inhibition, stronger effect = higher value
Procedure, shortened: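 Yeast cells carrying a defined DNA-repair defect were exposed to compounds, and growth inhibition was calculated relative to vehicle-treated control cultures.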

[7] = NCI Yeast Anticancer Drug Screen. Data for the sgs1 mgt1 strain (AID 161);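 note: 0% = growth of cultures given vehicle only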; conditions: S. cerevisiae sgs1 mgt1 strain, stronger effect = higher value
Procedure, shortened: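 Test agents were incubated with a DNA-repair-mutant yeast strain. Growth was then read and compared against vehicle-treated controls.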

[8] = NCI Yeast Anticancer Drug Screen. Data for the CLN2oe strain (AID 163);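 note: 0% = growth of vehicle-only control cultures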; conditions: S. cerevisiae CLN2oe strain, stronger effect = higher value
Procedure, shortened: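 Growth of a genetically modified yeast strain is measured after compound exposure and compared with cultures given vehicle alone.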

[9] = NCI Yeast Anticancer Drug Screen. Data for the cln2 rad14 strain (AID 165);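 note: 0% = growth equal to vehicle treated cultures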; conditions: S. cerevisiae cln2 rad14 strain, stronger effect = higher value
Procedure, shortened: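 Compounds are applied to the cln2 rad14 yeast strain, and growth is then compared with that of vehicle-treated cultures to give inhibition.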

[10] = NCI Yeast Anticancer Drug Screen. Data for the bub3 strain (AID 167); conditions: S. cerevisiae bub3 mutant strain, stronger effect = higher value
Procedure, shortened: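 Compounds were applied to a genetically altered yeast strain carrying a cell-cycle control defect. Growth inhibition was scored against vehicle-treated controls.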

[11] = NCI Yeast Anticancer Drug Screen. Data for the wt2 strain (AID 169);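 note: 0% = growth of vehicle-treated yeast cultures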; conditions: S. cerevisiae wt2 strain growth inhibition, stronger effect = higher value
Procedure, shortened: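 This strain belongs to a panel of yeast strains with defined genetic alterations in DNA damage repair or cell cycle control. Compounds are applied, and growth inhibition is measured against vehicle-treated cultures.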

[12] = NCI Yeast Anticancer Drug Screen. Data for the mlh1 strain (AID 171);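 note: 0% = growth of vehicle-treated control cultures of the same strain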; conditions: S. cerevisiae mlh1 strain growth inhibition, stronger effect = higher value
Procedure, shortened: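 Growth of the mutant yeast strain after compound exposure, expressed as inhibition relative to vehicle-only controls.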

[13] = NCI Yeast Anticancer Drug Screen. Data for the sgs1 strain (AID 173);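 note: 0% = growth of vehicle-only control cultures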; conditions: S. cerevisiae sgs1 mutant, stronger effect = higher value
Procedure, shortened: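 Growth of a yeast strain bearing a defined genetic alteration is measured after compound treatment. Inhibition is expressed relative to vehicle-only controls.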

[14] = NCI Yeast Anticancer Drug Screen. Data for the mlh1 rad18 strain (AID 175); conditions: S. cerevisiae mlh1 rad18 strain growth inhibition, stronger effect = higher value
Procedure, shortened: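 Read-out is yeast growth inhibition, calculated against vehicle-only controls. The compound was applied to a strain engineered with DNA damage repair alterations.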

[15] = NCI Yeast Anticancer Drug Screen. Data for the rad18 strain (AID 177); conditions: S. cerevisiae rad18 mutant growth inhibition, stronger effect = higher value
Procedure, shortened: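 Growth of the mutant yeast strain after compound exposure, normalised to vehicle-only cultures.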

[16] = at 5.0 µM (retest, dose inferred, filed as 0.5)
[17] = at 50.0 µM (retest, dose inferred, filed as 5.0)

Measured: growth inhibition

CN(C)CCOC1(Cc2ccc(F)cc2)CCC(C(C)(C)C)CC1 (stereo not drawn)
18.8% (inactive) and 99.2% (active): [5]; at 50.0 µM
inactive: [1]; at 1.2 µM 10% | [1]; at 3.7 µM 6% | [1]; at 11.0 µM -11% | [1]; at 33.0 µM -5% | [2]; at 1.2 µM -1% | [2]; at 3.7 µM -13% | [2]; at 11.0 µM -27% | [2]; at 33.0 µM -61% | [2]; at 100.0 µM 68% | [3]; at 1.2 µM 18% | [3]; at 3.7 µM 8% | [3]; at 11.0 µM 20% | [3]; at 33.0 µM 53% | [4]; at 1.2 µM -10% | [4]; at 3.7 µM 6% | [4]; [16] 4% and -18% | [4]; at 11.0 µM 14% | [4]; at 33.0 µM 53% | [5]; at 1.2 µM -12% | [5]; at 3.7 µM -10% | [5]; [16] -12% and -13% | [5]; at 11.0 µM -8% | [5]; at 33.0 µM 19% | [6]; at 1.2 µM 6% | [6]; at 3.7 µM 7% | [6]; at 11.0 µM 10% | [6]; at 33.0 µM 66% | [7]; [16] -1% and -5% | [8]; at 1.2 µM -5% | [8]; at 3.7 µM -5% | [8]; at 11.0 µM -5% | [8]; at 33.0 µM -2% | [9]; [16] 17% and -22% | [9]; [17] 34% and 51% | [10]; at 1.2 µM -4% | [10]; at 3.7 µM -4% | [10]; [16] 10% and -19% | [10]; at 11.0 µM -1% | [10]; at 33.0 µM 7% | [11]; at 1.2 µM 1% | [11]; at 3.7 µM -1% | [11]; at 11.0 µM -1% | [11]; at 33.0 µM 16% | [12]; at 1.2 µM 2% | [12]; at 3.7 µM 7% | [12]; at 11.0 µM 11% | [12]; at 33.0 µM 58% | [13]; at 1.2 µM 32% | [13]; at 3.7 µM 16% | [13]; at 11.0 µM 18% | [13]; at 33.0 µM 56% | [14]; [16] 7% and -11% | [15]; at 1.2 µM -9% | [15]; at 3.7 µM -23% | [15]; at 11.0 µM -2% | [15]; at 33.0 µM 18%
active: [1]; at 100.0 µM 95% | [3]; at 100.0 µM 98% | [4]; at 100.0 µM 97% | [5]; at 100.0 µM 98% | [6]; at 100.0 µM 98% | [7]; [17] 75% and 83% | [7]; at 50.0 µM 92.8% and 99.1% | [8]; at 100.0 µM 98% | [10]; at 100.0 µM 98% | [11]; at 100.0 µM 99% | [12]; at 100.0 µM 98% | [13]; at 100.0 µM 99% | [14]; [17] 94% and 99% | [14]; at 50.0 µM 97.8% and 99.3% | [15]; at 100.0 µM 98%
15.3% (inactive) and 99.3% (active): [9]; at 50.0 µM
38.3% (inactive) and 99.1% (active): [4]; at 50.0 µM
46.3% (inactive) and 99.2% (active): [10]; at 50.0 µM
56% (inactive) and 99% (active): [10]; [17]
-1% (inactive) and 92% (active): [5]; [17]
65% (inactive) and 92% (active): [4]; [17]
